Bioassay records: PubChem, The Scripps Research Institute Molecular Screening Center
Rows were chosen to be rich in hits. Some 3.4% of all compounds tested hit in one or more screens of this group.
sPLA2-III inh: human group III sPLA2 inhibitors, primary screen, biochemical, QFRET, BODIPY PC-A2 liposome substrate. 370,000 compounds, 0.56% hits. QFRET BODIPY PC-A2 liposome hydrolysis, fluorescence. inhibition, % at 12.2 µM. AID 743126, 2013. Group 3 secretory phospholipase A2 (Homo sapiens), Q9NZ20;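 active = inhibition above mean plus 3 SD of compounds lying within the high and low control bounds, cut at about 19% in these data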;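 also: 0% = median of test compound wells and 100% = no enzyme DMSO wells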
ADAM10 inh: human ADAM10 inhibitors, primary screen, biochemical, QFRET, HTS. Disintegrin and metalloproteinase domain-containing protein 10 (Homo sapiens), O14672. recombinant ADAM10, EDANS/DABCYL FRET peptide cleavage, 3 h. inhibition, % at 7 µM. 370,000 compounds, 0.62% hits;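 active = inhibition above a per-campaign cutoff equal to the mean of compounds falling between control-based bounds plus 3 SD, cut at about 20% in these data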;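 also: 0% = DMSO wells while the 100% control is not disclosed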
Target sequence (O14672 214-748 limits assumed): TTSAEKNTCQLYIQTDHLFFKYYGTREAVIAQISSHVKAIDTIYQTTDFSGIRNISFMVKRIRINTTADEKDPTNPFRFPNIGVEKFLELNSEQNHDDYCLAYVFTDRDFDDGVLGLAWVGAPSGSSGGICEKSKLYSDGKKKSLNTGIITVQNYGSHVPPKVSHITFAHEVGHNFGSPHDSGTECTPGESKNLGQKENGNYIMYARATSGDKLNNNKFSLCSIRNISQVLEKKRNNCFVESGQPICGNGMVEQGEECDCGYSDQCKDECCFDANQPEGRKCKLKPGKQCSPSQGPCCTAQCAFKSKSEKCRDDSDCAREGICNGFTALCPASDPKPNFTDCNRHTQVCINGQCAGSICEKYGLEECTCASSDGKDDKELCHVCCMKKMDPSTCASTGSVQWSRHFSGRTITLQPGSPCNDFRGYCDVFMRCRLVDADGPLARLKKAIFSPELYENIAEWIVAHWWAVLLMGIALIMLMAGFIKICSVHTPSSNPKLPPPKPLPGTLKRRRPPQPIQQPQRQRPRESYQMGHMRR
ADAM17 inh: ADAM17 inhibitors, primary screen, biochemical, QFRET. recombinant ADAM17, EDANS/DABCYL FRET peptide cleavage. 370,000 compounds, 0.83% hits. inhibition, % at 6.95 µM. AID 720648, 2013. Disintegrin and metalloproteinase domain-containing protein 17 (Homo sapiens), P78536;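 active = inhibition above the mean of compounds lying between control limits plus 3 SD, set per campaign, cut at about 8.5% in these data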;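 also: 0% = DMSO-only wells as the low control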
PLC-beta3 inh: human PLC-beta3 inhibitors, primary screen, biochemical, fluorescence | AID 720704, 2013 | 370,000 compounds, 0.18% hits | 1-phosphatidylinositol 4,5-bisphosphate phosphodiesterase beta-3 (Homo sapiens), Q01970 | inhibition, % at 12.2 µM | Purified PLC-beta3, fluorogenic substrate; in the data active = inhibition above about 11%;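 also: 0% = median of compound wells on plate and 100% = full blocker control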
KLK7 zymogen act: proKLK7 zymogen activators, primary screen, biochemical, fluorescence intensity. Kallikrein-7 (Homo sapiens), P49862. purified proKLK7, EDANS-DABCYL substrate fluorescence; 100% is mature enzyme control, 0% vehicle. 370,000 compounds, 0.9% hits. activation, % at 7 µM;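 active = activation above the mean of all tested compounds plus 3 SD, computed per campaign excluding outliers beyond control limits, cut at about 13% in these data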
PLC-gamma1 inh: PLC-gamma1 enzyme inhibitors, primary screen, biochemical, fluorescence, purified enzyme; 1-phosphatidylinositol 4,5-bisphosphate phosphodiesterase gamma-1 (Homo sapiens), P19174; fluorogenic substrate; inhibition, % at 12.2 µM; 370,000 compounds, 0.84% hits; AID 720700, 2013; in the data active = inhibition above about 9.5%
ADAM10 confirm: human ADAM10 inhibitors, confirmation, biochemical, QFRET, triplicate. shares compounds with ADAM10 inh. ADAM10 QFRET peptide cleavage, EDANS fluorescence. inhibition, % at 6.95 µM. 2,100 compounds, 1% hits. AID 743208, 2013;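 active = inhibition above about 20% chosen separately for each screening run, limit read from the data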;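 also: 0% = DMSO wells and 100% = marimastat wells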
ADAM17 counter: ADAM17 inhibitors, counter-screen for ADAM10 exosite inhibitor project, biochemical, QFRET, high throughput. inhibition, % at 6.95 µM. shares compounds with ADAM10 inh. AID 743214, 2013. 2,100 compounds, 0.5% hits. ADAM17 QFRET peptide cleavage, EDANS fluorescence;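 active = mean triplicate inhibition above the solvent-only control wells' mean plus 3 SD, cut at about 12% in these data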;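 also: 0% = DMSO wells and 100% = marimastat wells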
ADAM10 ctr: ADAM10 inhibitors, counter-screen for ADAM17 exosite inhibitor project, biochemical, FRET, human ADAM10. shares compounds with ADAM17 inh. recombinant ADAM10, EDANS/DABCYL FRET peptide cleavage, 3 h. inhibition, % at 6.95 µM. 2,900 compounds, 47% hits. AID 743256, 2014;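 active = mean inhibition over the triplicate runs exceeds the activity threshold set in the earlier primary screen, cut at about 20% in these data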;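 also: 0% = DMSO wells and 100% = marimastat wells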
ADAM17 confirm: ADAM17 inhibitors, hit retest, confirmation, biochemical, QFRET peptide cleavage | shares compounds with ADAM17 inh | recombinant ADAM17, EDANS/DABCYL QFRET peptide cleavage | inhibition, % at 6.95 µM | 2,900 compounds, 65% hits;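 active = mean inhibition across replicates above the hit cutoff set in the primary screen, cut at about 8.5% in these data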;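 also: 0% = DMSO wells and 100% = marimastat wells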
* hit, by the source's call; x = no result given.

SMILES | sPLA2-III inh | ADAM10 inh | ADAM17 inh | PLC-beta3 inh | KLK7 zymogen act | PLC-gamma1 inh | ADAM10 confirm | ADAM17 counter | ADAM10 ctr | ADAM17 confirm
CCCCNc1cccc2c1S(=O)(=O)N[C@H](CC(C)C)CO2 | 12.9 | -6.1 | -0.7 | -4.6 | 0.5 | 3.6 | x | x | x | x
COc1ccc(N/N=C(/C(N)=O)C2=NC(C)(C)Cc3ccccc32)cc1 | 14.6 | 28.2* | 13.8* | 5.8 | -0.2 | 2.3 | 2.7 | 0.3 | 8.6 | 4.7
O=C(N[C@@H](Cc1ccccc1)C(=O)NCP(=O)(O)OC(Cc1ccccc1)C(=O)O)OCc1ccccc1 (stereo partly specified) | 5.2 | -1.7 | -6.7 | -0.6 | x | -0.9 | x | x | x | x
N#Cc1ccc(C(=O)NCC2CCN(C(=O)C(=O)c3cccs3)CC2)cc1 | 15.4 | -2.0 | -0.7 | 5.0 | -0.2 | -0.1 | x | x | x | x
CC(C)(C)OC(=O)N1CCCC(C(=O)Nc2cccc(C(=O)NCCCCc3ccccc3)c2)C1 (stereo unspecified) | -34.3 | 21.6* | 12.9* | 5.4 | 0.4 | 8.3 | 3.1 | 1.3 | 17.7 | 12.3*
CC(C)(C)OC(=O)[C@H](Cc1ccccc1)NC(=O)c1nc[nH]c1C(=O)NC1CCN(C(=O)OC(C)(C)C)CC1 | -8.1 | 23.7* | 10.5* | 5.0 | 0.6 | 1.8 | 4.7 | 0.8 | 49.9* | 22.6*
O=S(=O)(NC1c2cccc3cccc(c23)C1Sc1ncccn1)c1ccc(Cl)cc1 (stereo unspecified) | -10.6 | 24.6* | 9.7* | -1.9 | 0.5 | 2.2 | 7.3 | 3.6 | 27.5* | 13.8*
CCCCNC(=O)C[C@@H]1C[C@@]2(C(=O)OC)CCCCC=C2N(Cc2ccc3c(c2)OCO3)C1=O | -0.6 | 1.4 | -0.1 | 3.2 | -0.6 | 4.2 | x | x | x | x
O=C(CNC(=O)c1[nH]cnc1C(=O)N[C@@H](Cc1ccccc1)C(=O)OCc1ccccc1)OCc1ccccc1 | -15.8 | 22.2* | 8.8* | 1.2 | -0.1 | 4.5 | 7.7 | 2.7 | 24.9* | 15.0*
COc1ccc2oc(=O)cc(CN(C)Cc3ccccc3)c2c1 | 7.0 | -53.9 | -15.0 | -54.5 | 2.0 | -42.5 | x | x | x | x
Cc1ccc(OCc2n[nH]c(=S)n2C2CCCCC2)cc1 | 13.6 | 11.2 | 5.2 | 5.1 | 0.4 | 2.6 | x | x | x | x
CCc1ccc(NC(=S)/N=C(\N)Nc2nc(C)c3cc(CC)ccc3n2)cc1 | -9.7 | 5.2 | -5.0 | -6.6 | -1.4 | -3.6 | x | x | x | x
CN(CC(=O)Nc1ccc(Cl)c(C(F)(F)F)c1)C(=O)CC1Sc2ccccc2NC1=O (stereo unspecified) | -35.1 | 33.4* | 13.5* | 0.9 | -0.5 | 8.4 | 1.1 | 0.3 | 26.3* | 12.9*
